A selection: hits, their analogues and other compounds. The true share with any hit is near 1.2%.
Avidin bead fluor – compound fluoresces at 488/530 nm on avidin beads | compound fluorescence 488/530 nm, flow cytometry; stronger effect = higher value | 220,000 compounds, 0.38% hits | fluorescence (KMESF) at 10 µM; in the data active = fluorescence above about 47
RGS4-Gao reg – modulates binding of RGS4 to human Galphao. P09471. Multiplexed bead flow cytometry; actives lie on both sides. binding response (% of control), % at 10 µM. 220,000 compounds, 0.33% hits; in the data active = binding response below about 49% or above about 150%; inactive = in between;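 also: fluorescent Galphao activated with aluminum fluoride binding bead-coupled RGS4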
Target sequence (P09471 whole entry, looked up): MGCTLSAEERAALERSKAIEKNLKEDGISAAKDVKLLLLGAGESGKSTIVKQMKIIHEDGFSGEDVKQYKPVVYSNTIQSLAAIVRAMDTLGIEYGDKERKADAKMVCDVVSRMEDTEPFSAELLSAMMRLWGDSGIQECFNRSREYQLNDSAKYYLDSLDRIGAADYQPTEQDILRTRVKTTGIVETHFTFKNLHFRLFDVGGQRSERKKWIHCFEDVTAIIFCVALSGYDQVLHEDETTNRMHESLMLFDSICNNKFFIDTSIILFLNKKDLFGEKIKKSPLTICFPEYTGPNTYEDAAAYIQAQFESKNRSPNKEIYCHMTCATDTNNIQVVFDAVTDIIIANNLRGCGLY
GSH fluor – GSH bead compound fluorescence profile; GSH beads flow cytometry, compound fluorescence 488/530 nm; stronger effect = higher value; AID 1776; fluorescence (KMESF) at 10 µM; 190,000 compounds, 0.25% hits; in the data active = fluorescence above about 89;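 also: glutathione beads carrying GST-tagged Bcl family fusion proteins plus one bare bead set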
RGS8-Gao – regulators of human RGS8-Galphao interaction | P09471 | multiplexed bead flow cytometry, RGS8-Galphao binding; actives lie on both sides | response (percent of control binding), % at 10 µM | 220,000 compounds, 0.34% hits; in the data active = response below about 60% or above about 140%; inactive = in between;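 also: Galphao activated as the GDP aluminium fluoride complex binding bead-coupled RGS8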
RGS16-Gao – RGS16-Galphao interaction regulator (human). bead-based flow cytometry RGS16-Galphao binding, fluorescence; actives lie on both sides. binding response (% of control), % at 10 µM. 220,000 compounds, 0.38% hits. AID 1441;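 also: Galphao activated by GDP with aluminum fluoride before binding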
Target sequence (O15492 whole entry, looked up): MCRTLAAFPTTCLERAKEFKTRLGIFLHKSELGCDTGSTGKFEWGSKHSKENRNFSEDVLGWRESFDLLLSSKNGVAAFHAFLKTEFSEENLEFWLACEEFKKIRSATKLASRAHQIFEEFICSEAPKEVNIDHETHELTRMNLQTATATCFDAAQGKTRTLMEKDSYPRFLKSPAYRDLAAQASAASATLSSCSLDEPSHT
Target sequence (P09471 whole entry, looked up): as the sequence (P09471 whole entry, looked up) above
RGS7-Gao reg – human RGS7-Galphao interaction regulation. P09471. Multiplexed bead flow cytometry, RGS7-Galphao binding; actives lie on both sides. binding response (% of control), % at 10 µM. 220,000 compounds, 0.35% hits. AID 1439; in the data active = binding response below about 49% or above about 150%; inconclusive = no clear call, values can overlap the other calls; inactive = in between;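 also: fluorescent Galphao held in activated GDP-AlF4 state binding bead-coupled RGS7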
RGS-Gao – modulates binding between human RGS4 and Galphao | shares compounds with RGS16-Gao | multiplexed bead flow cytometry, RGS–Galpha-o binding | RGS4–Galpha-o binding response, % at 10 µM | 1,600 compounds, 99% hits | AID 1504;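 also: fluorescently labeled Galpha-o bound to GDP with aluminium fluoride binding biotinylated RGS beads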
Biotin-avidin – counter-screen: compounds disrupting biotin binding to avidin beads | inhibition, % at 10 µM | 1,700 tested, under 10 active | streptavidin beads, fluorescein-biotin binding, flow cytometry | shares compounds with RGS16-Gao;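 active = inhibition above 50%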;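 also: median green fluorescence of gated singlet beads compared with DMSO control wells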
RGS8-Gao single – confirmation of regulators of human RGS8-Galphao interaction; shares compounds with RGS16-Gao; bead-based flow cytometry RGS8-Galphao binding, fluorescence; actives lie on both sides; binding response (% of control), % at 10 µM; 1,700 compounds, 3% hits; AID 1836; in the data active = binding response below about 72% or above about 130%; inactive = in between;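 also: Galphao activated as GDP AlF4 complex before binding bead RGS8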
RGS7-Gao confirm – confirmation of regulators of human RGS7-Galphao interaction; shares compounds with RGS16-Gao; bead-based flow cytometry RGS7-Galphao binding; actives lie on both sides; response (percent of control binding), % at 10 µM; 1,700 compounds, 7.8% hits; in the data active = response below about 75% or above about 130%; inactive = in between;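 also: fluorescent Galphao activated with GDP and aluminum fluoride binding bead-coupled RGS7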
RGS16-Gao single – confirmation of regulators of human RGS16-Galphao interaction. shares compounds with RGS16-Gao. bead-based flow cytometry, RGS16-Galphao binding; actives lie on both sides. response (% of control binding), % at 10 µM. 1,700 compounds, 4% hits. AID 1838; in the data active = response below about 74% or above about 130%; inactive = in between;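 also: Galphao activated as the GDP aluminium fluoride complex binding bead-coupled RGS16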
RGS4-Gao single – confirmation of regulators of human RGS4-Galphao interaction | shares compounds with RGS16-Gao | RGS4-Galphao binding, multiplexed bead flow cytometry; actives lie on both sides | binding response (% of control), % at 10 µM | 1,700 compounds, 4% hits | AID 1840; in the data active = binding response below about 74% or above about 130%; inactive = in between
RGS19-Gao conf – RGS19-Galphao interaction regulation, single point confirmation. 1,700 compounds, 5% hits. shares compounds with RGS16-Gao. bead-based flow cytometry RGS19-Galphao binding; actives lie on both sides. response (percent of control binding), % at 10 µM; in the data active = response below about 50% or above about 160%; inactive = in between
Of the large screens only hits and unclear results are named; the others gave an inactive call (follow-up assays come after a bar, where shown); [ ] = dose if it differs, or a comment. Unless noted, no rule for the calls is given here.

O=C(O)CCCC(=O)Nc1cccc2cccnc12	Avidin bead fluor 89, RGS7-Gao reg 151[activator] | RGS-Gao 107 | Biotin-avidin inactive | RGS8-Gao single inactive | RGS7-Gao confirm inactive | RGS16-Gao single inactive | RGS4-Gao single inactive | RGS19-Gao conf inactive
Cc1cc(C)n(-c2nc3ccccc3c(=O)n2OCC(=O)Nc2c(C)cccc2C)n1	RGS8-Gao 173.7[activator] | RGS-Gao 148.8 | Biotin-avidin inactive | RGS8-Gao single 126.6[activator] | RGS7-Gao confirm 276.1[activator] | RGS16-Gao single 209.8[activator] | RGS4-Gao single 210.2[activator] | RGS19-Gao conf 246.5[activator]
CC(C)Oc1cccc(C(=O)NC(=S)Nc2ccccc2)c1	none
CCOC(=O)c1c(C)[nH]c(C(=O)CSc2nnc(-c3ccncc3)n2CC)c1C	none
Cc1cccc(N2CCN(C(=O)Cn3sc4nc(C)cc(C)c4c3=O)CC2C)c1 (configuration not stated)	RGS16-Gao 22 | RGS-Gao 94 | Biotin-avidin inactive | RGS8-Gao single 63 | RGS7-Gao confirm inactive | RGS16-Gao single 12 | RGS4-Gao single inactive | RGS19-Gao conf 2.5
CS(=O)(=O)N(CC(=O)NCc1ccncc1)c1cc(Cl)ccc1Cl	none
O=C(CC1SC(=Nc2ccc(OC(F)F)cc2)N(CCC2=CCCCC2)C1=O)Nc1ccccc1F (configuration not stated)	RGS16-Gao 25 | RGS-Gao 89 | Biotin-avidin inactive | RGS8-Gao single inactive | RGS7-Gao confirm inactive | RGS16-Gao single inactive | RGS4-Gao single inactive | RGS19-Gao conf inactive
Cn1c(=O)c(=O)n(C)c2cc(S(=O)(=O)N3CCCC3C(=O)NCc3cccs3)ccc21 (configuration not stated)	RGS7-Gao reg inconclusive (no result: GSH fluor)
CCCCn1c(/N=C/c2ccc(N(C)C)cc2)nc2ccccc21	none
Cc1c(NC(=S)NC(=O)C2CCCCC2)c(=O)n(-c2ccccc2)n1C	RGS4-Gao reg 7.8, RGS8-Gao 17, RGS16-Gao 13, RGS7-Gao reg 15 | Biotin-avidin inactive | RGS8-Gao single inactive | RGS7-Gao confirm 67 | RGS16-Gao single inactive | RGS4-Gao single inactive | RGS19-Gao conf inactive
Cn1ccnc1C(=O)c1cc(SCC(=O)NCc2ccccc2)nc2ccccc12	none
COc1ccc2c(C(=O)CCl)c[nH]c2c1	RGS7-Gao reg inconclusive (no result: GSH fluor)
COCCN1C(=O)c2ccccc2C(C(=O)NCCN(C)C)C1c1ccc(F)cc1 (configuration not stated)	none
COC(=O)CNC(=O)c1ccc(C)s1	none
Nc1nc(-c2ccccc2)[nH]c(=O)c1N	none | Biotin-avidin inactive | RGS8-Gao single inactive | RGS7-Gao confirm inactive | RGS16-Gao single inactive | RGS4-Gao single inactive | RGS19-Gao conf inactive
O=C(c1ccco1)N1CCN(S(=O)(=O)c2ccc(Cl)s2)CC1	none (no result: Avidin bead fluor, RGS4-Gao reg, RGS8-Gao, RGS16-Gao, RGS7-Gao reg) | Biotin-avidin inactive | RGS8-Gao single inactive | RGS7-Gao confirm inactive | RGS16-Gao single inactive | RGS4-Gao single inactive | RGS19-Gao conf inactive
O=C(NCc1ccccn1)NC1CCCCC1	none
Cc1ccc(S(=O)(=O)N2CCC(C(=O)N[C@H](C(=O)NC3CCS(=O)(=O)C3)C(C)C)CC2)cc1 (some centres not stated)	none
Cn1nc(C(F)(F)F)cc1-c1ccc(S(N)(=O)=O)s1	RGS7-Gao reg inconclusive (no result: GSH fluor)
Nc1nc(SCC(=O)Nc2cc(C(F)(F)F)ccc2N2CCOCC2)n[nH]1	RGS4-Gao reg 29, RGS8-Gao 18, RGS16-Gao 16, RGS7-Gao reg 24 | Biotin-avidin inactive | RGS8-Gao single inactive | RGS7-Gao confirm inactive | RGS16-Gao single inactive | RGS4-Gao single inactive | RGS19-Gao conf inactive
CC(=O)c1cccc(NS(=O)(=O)c2ccc(N/C=C\C(=O)c3ccc(C)cc3)cc2)c1	RGS7-Gao reg 264[activator] | RGS-Gao 138
Cc1ccc(S(=O)(=O)NC(C)(C)CSc2ccccn2)cc1	RGS16-Gao 13 | RGS-Gao 87 | Biotin-avidin inactive | RGS8-Gao single inactive | RGS7-Gao confirm inactive | RGS16-Gao single inactive | RGS4-Gao single inactive | RGS19-Gao conf inactive
COc1ccc2c(c1)C(=O)N(c1ccccc1C)C(=O)C2(C)C	none
CC1=NOC(=O)/C1=C/c1ccc(N(C)C)cc1	none
COc1ccc(S(=O)(=O)N2CCOC2CNC(=O)C(=O)NCc2ccco2)cc1OC (configuration not stated)	RGS7-Gao reg inconclusive (no result: GSH fluor)
NC(N)=N/N=C/c1cccc(Cl)c1Cl	none
CCc1cc2c(=O)[nH]c(Cc3ccc(OC)cc3)nc2s1	RGS16-Gao 16.1 | RGS-Gao 88.5 | Biotin-avidin inactive | RGS8-Gao single inactive | RGS7-Gao confirm inactive | RGS16-Gao single inactive | RGS4-Gao single inactive | RGS19-Gao conf inactive
CN1CCN(C2=C(Cl)C(=O)C(c3cnc(N4CCCCC4)s3)=C(Cl)C2=O)CC1	RGS16-Gao 14.1 | RGS-Gao 70.1 | Biotin-avidin inactive | RGS8-Gao single 27.5 | RGS7-Gao confirm 18.2 | RGS16-Gao single -8.3 | RGS4-Gao single 63.1 | RGS19-Gao conf -8.1
Cc1c(F)cccc1NC(=O)CCCCCC1NC(=O)NC1C (configuration not stated)	none
O=C(Nc1ccccc1N1CCCCC1)c1cccs1	none
COc1ccc(C2CC(c3ccc(Br)cc3)Nc3nc(N)nn32)cc1 (configuration not stated)	none
Nc1nc(SCC(=O)Nc2ccc(Cl)cn2)n[nH]1	none
Cc1cc(NC(=O)CCCOc2ccc(Cl)cc2Cl)no1	RGS8-Gao 167[activator] | RGS-Gao 142

High-throughput results as filed in PubChem.
